Among the data in PubChem BioAssay (NCI) are growth inhibition values, retold here.

Each structure is given as a SMILES string. About 79,000 compounds went through this panel and 15% of them were active in at least one assay; those are over-represented in the sample as a whole. A number with no mark means an inactive call. The source made the active and inactive calls. Cut-off read from the data, not from the text of the source: active = growth inhibition above about 70%; inactive = the rest.

A short description of assay [1]: NCI Yeast Anticancer Drug Screen. Data for the rad50 strain (AID 155).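 Note: 0% = growth of vehicle-only cultures of the same strain.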 As to conditions: S. cerevisiae rad50 strain growth inhibition, active compounds read high. Put shortly: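 Yeast carrying a defined DNA repair defect were exposed to test compounds, and growth was compared with vehicle-treated controls to give percent inhibition.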
Assay [2] is described as follows: NCI Yeast Anticancer Drug Screen. Data for the mec2-1 strain (AID 157). As to conditions: S. cerevisiae mec2-1 strain, active compounds read high. Put shortly: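 mec2-1 yeast strain, carrying an alteration in DNA damage repair or cell cycle control, was exposed to compounds; growth inhibition was measured relative to vehicle-treated controls.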
Assay [3] is described as follows: NCI Yeast Anticancer Drug Screen. Data for the sgs1 mgt1 strain (AID 161).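 Note: 0% = growth of cultures given vehicle only.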 As to conditions: S. cerevisiae sgs1 mgt1 strain, active compounds read high. Put shortly: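 Yeast cells carrying a defined DNA-repair defect were exposed to test compounds. Growth inhibition was measured relative to vehicle-treated controls.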
Assay [4] can be described thus: NCI Yeast Anticancer Drug Screen. Data for the cln2 rad14 strain (AID 165).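 Note: 0% = growth equal to vehicle treated cultures.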 The following applies: S. cerevisiae cln2 rad14 strain, active compounds read high. Put shortly:
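Yeast carrying cln2 and rad14 alterations (cell cycle control and DNA damage repair) were exposed to compounds. Growth inhibition was measured against vehicle-treated controls.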

The nature of assay [5]: NCI Yeast Anticancer Drug Screen. Data for the bub3 strain (AID 167). The following applies: S. cerevisiae bub3 mutant strain, active compounds read high. The method, boiled down:
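Compounds were applied to a genetically altered yeast strain carrying a cell-cycle control defect. Growth inhibition was scored against vehicle-treated controls.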

A short description of assay [6]: NCI Yeast Anticancer Drug Screen. Data for the mlh1 rad18 strain (AID 175). As to conditions: S. cerevisiae mlh1 rad18 strain growth inhibition, active compounds read high. Put shortly:
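Growth inhibition of the yeast strain was measured after compound exposure and expressed relative to vehicle-treated controls. The strain carries defined defects in DNA damage repair.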

Setting [7] is: at 5.0 µM (retest, dose inferred, filed as 0.5).
Setting [8] is: at 50.0 µM (retest, dose inferred, filed as 5.0).

In the case of `Cc1cc(N(CCC#N)CCC#N)ccc1/C(Sc1ccccc1)=C(\NC(=O)/C=C/c1ccccc1)C(=O)Sc1ccccc1`, the growth inhibition in assay [1] (setting [7]) was 28%; in assay [1] (setting [8]), 28%; in assay [1] (at 50.0 µM) it was 86.6% (active); in assay [2] (setting [7]), 21%; in assay [2] (setting [8]), 21%; in assay [2] (at 50.0 µM), 90% (active). Besides, the growth inhibition was 25% in assay [3] (setting [7]); 25% in assay [3] (setting [8]); 90.9% (active) in assay [3] (at 50.0 µM); 17% in assay [4] (setting [7]); 17% in assay [4] (setting [8]); 64.5% in assay [4] (at 50.0 µM). Further, the growth inhibition in assay [5] (setting [7]) was 21%; in assay [5] (setting [8]), 21%; in assay [5] (at 50.0 µM), 87.2% (active); in assay [6] (setting [7]), 24%; in assay [6] (setting [8]), 24%; in assay [6] (at 50.0 µM), 75.1% (active).
For `Clc1sc2ccccc2c1Cl`, the growth inhibition in assay [1] (setting [7]) is 2%; in assay [1] (setting [8]) it was -18%; in assay [1] (at 50.0 µM) it was 22.2%; in assay [2] (setting [7]), -5%; in assay [2] (setting [8]), -3%; in assay [2] (at 50.0 µM), -11.9%. The growth inhibition is 2% in assay [3] (setting [7]); 1% in assay [3] (setting [8]); 25.2% in assay [3] (at 50.0 µM); 4% in assay [4] (setting [7]); -4% in assay [4] (setting [8]); 36.6% in assay [4] (at 50.0 µM). In addition, the growth inhibition in assay [5] (setting [7]) is -79%; in assay [5] (setting [8]) it was 0%; in assay [5] (at 50.0 µM), -7.55%; in assay [6] (setting [7]), -1%; in assay [6] (setting [8]), -2%; in assay [6] (at 50.0 µM), 14.6%.
As to `CC1=Cc2cc3[n-]c(cc4nc(cc5[n-]c(cc1n2)cc5C)C(C)=C4CCC(=O)O)c(CCC(=O)O)c3C.[Pd+2]`, the growth inhibition in assay [1] (setting [7]) was 0%; in assay [1] (setting [8]), 72% (active); in assay [1] (at 50.0 µM), 15.1%; in assay [2] (setting [7]) it was 2%; in assay [2] (setting [8]) it was 55%; in assay [2] (at 50.0 µM), 26%. The growth inhibition is 0% in assay [3] (setting [7]); 80% (active) in assay [3] (setting [8]); 12.2% in assay [3] (at 50.0 µM); -11% in assay [4] (setting [7]); 61% in assay [4] (setting [8]); 62.8% in assay [4] (at 50.0 µM). Also, the growth inhibition in assay [5] (setting [7]) is -3%; in assay [5] (setting [8]), 69%; in assay [5] (at 50.0 µM), 7.7%; in assay [6] (setting [7]), -1%; in assay [6] (setting [8]) it was 73% (active); in assay [6] (at 50.0 µM), 10.6%.
Regarding `CC(C)N=Cc1cc(Br)cc(Br)c1O.CC(C)N=Cc1cc(Br)cc(Br)c1O.[Co]`, the growth inhibition in assay [1] (setting [7]) was 93% (active); in assay [1] (setting [8]), 99% (active); in assay [1] (at 50.0 µM), 92% (active); in assay [2] (setting [7]), 54%; in assay [2] (setting [8]), 99% (active); in assay [2] (at 50.0 µM), 90.6% (active). For the same compound, the growth inhibition was 87% (active) in assay [3] (setting [7]); 99% (active) in assay [3] (setting [8]); 98% (active) in assay [3] (at 50.0 µM); 88% (active) in assay [4] (setting [7]); 99% (active) in assay [4] (setting [8]); 65% in assay [4] (at 50.0 µM). Also, the growth inhibition is 98% (active) in assay [5] (setting [7]); 99% (active) in assay [5] (setting [8]); 86.3% (active) in assay [5] (at 50.0 µM); 98% (active) in assay [6] (setting [7]); 99% (active) in assay [6] (setting [8]); 88.7% (active) in assay [6] (at 50.0 µM).
As to `N#CCc1nc2c(s1)C(=O)c1ccccc1C2=O`, the growth inhibition in assay [1] (setting [7]) is 52%; in assay [1] (setting [8]) it was 99% (active); in assay [1] (at 50.0 µM) it was 71.4% (active); in assay [2] (setting [7]) it was 48%; in assay [2] (setting [8]), 100% (active); in assay [2] (at 50.0 µM) it was 82.5% (active). Besides, the growth inhibition in assay [3] (setting [7]) was 47%; in assay [3] (setting [8]), 100% (active); in assay [3] (at 50.0 µM), 41.8%; in assay [4] (setting [7]), 30%; in assay [4] (setting [8]) it was 98% (active); in assay [4] (at 50.0 µM), 35.2%. Also, the growth inhibition is 55% in assay [5] (setting [7]); 99% (active) in assay [5] (setting [8]); 87.2% (active) in assay [5] (at 50.0 µM); 67% in assay [6] (setting [7]); 99% (active) in assay [6] (setting [8]); 68.7% in assay [6] (at 50.0 µM).
With `CCCCCCCCCCCC(C)N` (stereo unspecified), the growth inhibition is 15% in assay [1] (setting [7]); 83% (active) in assay [1] (setting [8]); 99% (active) in assay [1] (at 50.0 µM); 4% in assay [2] (setting [7]); 78% (active) in assay [2] (setting [8]); 99.5% (active) in assay [2] (at 50.0 µM). Also, the growth inhibition in assay [3] (setting [7]) is 4%; in assay [3] (setting [8]) it was 91% (active); in assay [3] (at 50.0 µM) it was 98.7% (active); in assay [4] (setting [7]), 12%; in assay [4] (setting [8]), 25%; in assay [4] (at 50.0 µM) it was 98% (active). In addition, the growth inhibition in assay [5] (setting [7]) is 11%; in assay [5] (setting [8]), 86% (active); in assay [5] (at 50.0 µM), 99.2% (active); in assay [6] (setting [7]), 2%; in assay [6] (setting [8]) it was 74% (active); in assay [6] (at 50.0 µM) it was 98.1% (active).
Consider `N#C/C(=C\c1ccc(Cl)cc1Cl)C(N)=S`, for which the growth inhibition in assay [1] (setting [7]) was -3%; in assay [1] (setting [8]) it was 78% (active); in assay [1] (at 50.0 µM), 94.7% (active); in assay [2] (setting [7]), -4%; in assay [2] (setting [8]), 88% (active); in assay [2] (at 50.0 µM) it was 95.2% (active). Besides, the growth inhibition in assay [3] (setting [7]) is -2%; in assay [3] (setting [8]), 93% (active); in assay [3] (at 50.0 µM), 98.5% (active); in assay [4] (setting [7]), -12%; in assay [4] (setting [8]) it was 82% (active); in assay [4] (at 50.0 µM) it was 86.8% (active). Moreover, the growth inhibition in assay [5] (setting [7]) is -9%; in assay [5] (setting [8]), 79% (active); in assay [5] (at 50.0 µM), 89.1% (active); in assay [6] (setting [7]), -11%; in assay [6] (setting [8]) it was 93% (active); in assay [6] (at 50.0 µM), 95.7% (active).
